Results published in the supplement of paper PMC7411054.
Structures can show the parent of a compound that is named as a salt.

Key:
Settings in all cases: treatment time: 24 h
A549-ACTB-RAB5A [1] = test: lowest phenotypically active concentration; higher = less potent
Summary of the method: (§1)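 After 24 h at 0.3, 1, 3 or 9 µM, with four wells per treatment, fifteen gene-edited A549, HepG2 and WPMY1 reporter lines carrying BFP, GFP and RFP/FusionRed were imaged live. Each well's live-cell features were expressed relative to solvent control wells. Deviation required ≥3 of 4 wells past the 95th percentile of control Euclidean distances, and reproducibility a median replicate Pearson correlation over the 95th percentile of non-replicates. Phenotypic activity rested on both.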

A549-CANX-COX4 [2] = test: as above
Summary of the method: as §1

A549-GM130-SQSTM1 [3] = test: as above
Summary of the method: as §1

A549-TP53BP1-CLTA [4] = test: as above
Summary of the method: as §1

A549-TUBA1B-RELA [5] = test: as above
Summary of the method: as §1

HepG2-GM130-SQSTM1 [6] = test: as above
Summary of the method: as §1

A549-ACTB-RAB5A [7] = test: phenotypically active (imaging signature differs from DMSO and reproducible) at any of 0.3-9 uM (binary (1 = active, 0 = inactive)); higher = active
Summary of the method: as §1

A549-CANX-COX4 [8] = test: as above
Summary of the method: as §1

A549-GM130-SQSTM1 [9] = test: as above
Summary of the method: as §1

A549-TP53BP1-CLTA [10] = test: as above
Summary of the method: as §1

A549-TUBA1B-RELA [11] = test: as above
Summary of the method: as §1

HepG2-ACTB-RAB5A = test: as above
Summary of the method: as §1

HepG2-CANX-COX4 = test: as above
Summary of the method: as §1

HepG2-GM130-SQSTM1 [12] = test: as above
Summary of the method: as §1

HepG2-TP53BP1-CLTA = test: as above
Summary of the method: as §1

HepG2-TUBA1B-RELA = test: as above
Summary of the method: as §1

WPMY1-CANX-COX4 = test: as above
Summary of the method: as §1

WPMY1-GM130-SQSTM1 = test: as above
Summary of the method: as §1

WPMY1-TP53BP1-CLTA = test: as above
Summary of the method: as §1

WPMY1-TUBA1B-RELA = test: as above
Summary of the method: as §1

| SMILES | lowest phenotypically active concentration (A549-ACTB-RAB5A [1]) | lowest phenotypically active concentration (A549-CANX-COX4 [2]) | lowest phenotypically active concentration (A549-GM130-SQSTM1 [3]) | lowest phenotypically active concentration (A549-TP53BP1-CLTA [4]) | lowest phenotypically active concentration (A549-TUBA1B-RELA [5]) | lowest phenotypically active concentration (HepG2-GM130-SQSTM1 [6]) | phenotypically active (A549-ACTB-RAB5A [7]) | phenotypically active (A549-CANX-COX4 [8]) | phenotypically active (A549-GM130-SQSTM1 [9]) | phenotypically active (A549-TP53BP1-CLTA [10]) | phenotypically active (A549-TUBA1B-RELA [11]) | phenotypically active (HepG2-ACTB-RAB5A) | phenotypically active (HepG2-CANX-COX4) | phenotypically active (HepG2-GM130-SQSTM1 [12]) | phenotypically active (HepG2-TP53BP1-CLTA) | phenotypically active (HepG2-TUBA1B-RELA) | phenotypically active (WPMY1-CANX-COX4) | phenotypically active (WPMY1-GM130-SQSTM1) | phenotypically active (WPMY1-TP53BP1-CLTA) | phenotypically active (WPMY1-TUBA1B-RELA) |
| --- | --- | --- | --- | --- | --- | --- | --- | --- | --- | --- | --- | --- | --- | --- | --- | --- | --- | --- | --- | --- |
| CN[C@H]1CC[C@@H](c2ccc(Cl)c(Cl)c2)c2ccccc21 [sertraline] | 1 µM | 9 µM | 3 µM | 9 µM | 1 µM | 3 µM | 1 (active) | 1 (active) | 1 (active) | 1 (active) | 1 (active) | 1 (active) | 1 (active) | 1 (active) | 1 (active) | 1 (active) | 1 (active) | 1 (active) | 1 (active) | 1 (active) |
| Cc1c(NC(=O)OC[C@@H]2COCCN2)cn2ncnc(Nc3ccc4c(cnn4Cc4cccc(F)c4)c3)c12 | 1 µM | 1 µM | 1 µM | ≤ 0.3 µM | 1 µM | 1 µM | 1 (active) | 1 (active) | 1 (active) | 1 (active) | 1 (active) | 1 (active) | 1 (active) | 1 (active) | 1 (active) | 1 (active) | 1 (active) | 1 (active) | 1 (active) | 1 (active) |
| Oc1ccc(-c2nc(-c3ccc(F)cc3)c(-c3ccncc3)[nH]2)cc1 | 3 µM | 3 µM | 9 µM | 1 µM | 3 µM | ≤ 0.3 µM | 1 (active) | 1 (active) | 1 (active) | 1 (active) | 1 (active) | 1 (active) | 1 (active) | 1 (active) | 1 (active) | 1 (active) | 1 (active) | 1 (active) | 1 (active) | 1 (active) |
| COc1ccc(N2C(=O)CSC2c2cccc(Br)c2)c(OC)c1 (stereo not given) | 3 µM | 9 µM | 9 µM | 3 µM | 9 µM | 9 µM | 1 (active) | 1 (active) | 1 (active) | 1 (active) | 1 (active) | 1 (active) | 1 (active) | 1 (active) | 1 (active) | 1 (active) | 1 (active) | 1 (active) | 1 (active) | 1 (active) |
| Fc1ccccc1CNCc1ccc(-c2ccnc3[nH]ccc23)cc1 [OXA 06 dihydrochloride] | ≤ 0.3 µM | 1 µM | 3 µM | 1 µM | 1 µM | ≤ 0.3 µM | 1 (active) | 1 (active) | 1 (active) | 1 (active) | 1 (active) | 1 (active) | 1 (active) | 1 (active) | 1 (active) | 1 (active) | 1 (active) | 1 (active) | 1 (active) | 1 (active) |
| Cc1ccc(C(=O)N(CCCN)[C@@H](c2nc3cc(Cl)ccc3c(=O)n2Cc2ccccc2)C(C)C)cc1 [Ispinesib] | ≤ 0.3 µM | ≤ 0.3 µM | ≤ 0.3 µM | ≤ 0.3 µM | ≤ 0.3 µM | ≤ 0.3 µM | 1 (active) | 1 (active) | 1 (active) | 1 (active) | 1 (active) | 1 (active) | 1 (active) | 1 (active) | 1 (active) | 1 (active) | 1 (active) | 1 (active) | 1 (active) | 1 (active) |
